# In PubChem BioAssay (NCATS):
# Records with an inconclusive call do not appear. Active and inactive are the calls of the source. Unless noted, calls come from the whole dose curve; as a rule, active = well fitted curve in the direction sought with a large enough effect; inconclusive = small, poorly fitted or top-dose-only effect, or another doubt; inactive = no such curve, though single readings can be large; an effect the other way counts as inactive or inconclusive.
# Experiments:
# [1] = qHTS profiling for inhibitors of Plasmodium falciparum (3D7) proliferation (AID 743322; call rule not given here;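 note: infected erythrocytes exposed to compound for 72 h before lysis; 100% = DMSO vehicle wells and 0% = 0.29 µM artemisinin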); details: P. falciparum 3D7 proliferation; at 28.7 µM (top of the series)
# How it was run: (§1)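 Erythrocytes infected with P. falciparum (0.3% parasitemia, 2.5% hematocrit) incubated with compounds 72 h at 37 C, 5% CO2. Lysis with saponin/Triton buffer containing SYBR Green I, overnight at room temperature in the dark; DNA fluorescence (485/535 nm) normalised to 0.29 uM artemisinin and DMSO.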
# [2] = qHTS profiling for inhibitors of Plasmodium falciparum (DD2) proliferation (AID 743323; call rule not given here); details: lower = more inhibition; at 28.7 µM (top of the series)
# How it was run: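 SYBR Green fluorescence (ex 485, em 535 nm) of lysed cultures gives parasite DNA content; wells normalized to artemisinin (0.29 uM) and DMSO controls. Infected red cells: 0.3% parasitemia, 2.5% hematocrit, 72 h, 37 C.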
# [3] = qHTS profiling for inhibitors of Plasmodium falciparum (HB3) proliferation (AID 743324); details: Plasmodium falciparum HB3 blood-stage proliferation; at 28.7 µM (top of the series);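 note: 100% = DMSO vehicle wells and 0% = artemisinin-treated control wells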
# How it was run: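 P. falciparum HB3 grown in erythrocytes (0.3% parasitemia, 2.5% hematocrit final) with compound for 72 h at 37 C, 5% CO2. Parasite DNA detected by SYBR Green after saponin/triton lysis overnight; normalized to 0.29 uM artemisinin and DMSO.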
# [4] = qHTS profiling of the MIPE4 collection as inhibitors of Plasmodium falciparum (3D7) proliferation (AID 743344; call rule not given here;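 note: scaled between DMSO vehicle wells and 0.29 µM artemisinin as full inhibition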); details: P. falciparum 3D7 in erythrocytes, SYBR Green DNA fluorescence, 72 h; at 28.5 µM (top of the series) unless noted
# How it was run: as §1
# [5] = qHTS profiling of the MIPE4 collection as inhibitors of Plasmodium falciparum (DD2) proliferation (Rep 2) (AID 743346; call rule not given here); details: P. falciparum Dd2 in erythrocytes, SYBR Green DNA, 72 h; at 28.5 µM (top of the series) unless noted
# How it was run: as §1
# [6] = qHTS profiling of the MIPE4 collection as inhibitors of Plasmodium falciparum (HB3) proliferation (AID 743347; call rule not given here;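 note: plate controls were DMSO vehicle wells for no effect and artemisinin wells for full effect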); details: P. falciparum HB3 in erythrocytes, SYBR Green DNA, 72 h; at 28.5 µM (top of the series) unless noted
# How it was run: as §1
# [7] = High-throughput drug toxicity screening in the BPDCN cell line Gen2.2 (AID 1224824; call rule not given here;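 note: cells exposed to compounds for 48 h before reading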); details: Gen2.2 BPDCN cells; at 45.8 µM (top of the series) unless noted
# How it was run: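 Gen2.2 cells, 500 per well in phenol red-free RPMI with 10% FBS, exposed to compounds 48 h at 37 C, 5% CO2; viability by CellTiter-Glo luminescence. Percent activity scaled to DMSO (100%) and 9.2 uM bortezomib final (0%).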
# [8] = High-throughput drug toxicity screening in the BPDCN cell line Cal-1 (AID 1224825; call rule not given here); details: Cal-1 BPDCN cell viability, qHTS; at 45.8 µM (top of the series) unless noted
# How it was run: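 Exponentially growing Cal-1 cells, 500 per well in phenol red-free RPMI with 10% FBS, were exposed to compounds for 48 h at 37 °C, 5% CO2. Viability was read by CellTiter-Glo luminescence and normalised to DMSO (100%) and 9.2 uM bortezomib (0%).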
# [9] = qHTS assay for measurement of the activity of small molecule inhibitors on Zika virus induced Caspase-3 activity in human iPSC derived neural progenitor cells (hNPCs) (AID 1224857); note: nearly all actives have a fitted effect of over 65% in size; note: potency is the fitted concentration of half-maximal effect
# How it was run: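 Pretreat hNPCs with compound 1 h; infect ZIKV 2 FFU/cell; 6 h 37 C, 5% CO2; Caspase-Glo 3/7, 30 min RT; luminescence; normalize to no-virus and virus-only wells.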
# [10] = qHTS Screen of the MIPE 4.0 Collection Against Ewings Sarcoma (RDES) (AID 1259252); note: potency is the fitted concentration of half-maximal effect; nearly all actives have a fitted effect of over 35% in size
# How it was run: (§2)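 Here, cells in 5% FBS RPMI were exposed for two days (48 h) to compound dilutions added four hours after plating. ATP-based CellTiter-Glo luminescence measured viability, normalized to vehicle and no-cell blanks.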
# [11] = qHTS Screen of the MIPE 4.0 Collection Against Ewings Sarcoma (TC71) (AID 1259253); note: nearly all actives have a fitted effect of over 40% in size; note: potency is the fitted concentration of half-maximal effect
# How it was run: as §2
# [12] = qHTS Screen of the MIPE 4.0 Collection Against Ewings Sarcoma (EW8) (AID 1259255); note: nearly all actives have a fitted effect of over 35% in size; note: potency is the fitted concentration of half-maximal effect;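 for viability: 100% = DMSO-treated cells and 0% = medium-only wells without cells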
# How it was run: as §2
# [13] = qHTS Screen of the MIPE 4.0 Collection Against Ewings Sarcoma (TC32) (AID 1259256); note: nearly all actives have a fitted effect of over 45% in size; note: potency is the fitted concentration of half-maximal effect
# How it was run: as §2
# [14] = Identifying Small Molecule Inhibitors of Pancreatic Cancer Stem Cells (A2780, Spheroid) (AID 1259357); details: Potency: A2780 spheroid viability;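 note: compound exposure lasted 48 h before the ATP luminescence read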; note: potency is the fitted concentration of half-maximal effect
# How it was run: (§3)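 Cytotoxicity read by CellTiter-Glo luminescence after 48 h compound exposure at 37C; percent activity scaled between DMSO-treated cells and cell-free wells. Spheroid formats used cells pre-formed 14 days in stem cell media on hydrogel.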
# [15] = qHTS profiling of the MIPE4 collection as inhibitors of Plasmodium falciparum (DD2) proliferation (AID 743345; call rule not given here); details: P. falciparum Dd2 in erythrocytes, SYBR Green DNA, 72 h; at 28.5 µM (top of the series) unless noted
# How it was run: as §1
# [16] = Identifying Small Molecule Inhibitors of Pancreatic Cancer Stem Cells (SN12C, Adherent) (AID 1259358);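 note: cell survival measured after 48 h of compound exposure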; note: potency is the fitted concentration of half-maximal effect
# How it was run: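 Luminescent ATP readout (CellTiter-Glo) quantifies surviving cells after a 48 h drug incubation. Normalization uses DMSO wells as no inhibition and media-only wells as full inhibition; bortezomib served as positive control.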
# [17] = Identifying Small Molecule Inhibitors of Pancreatic Cancer Stem Cells (Panc1, Spheroid) (AID 1259359);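 note: compound exposure lasted 48 h before reading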
# How it was run: as §3
# [18] = qHTS assay for measurement of the activity of small molecule inhibitors on Zika virus induced Caspase-3 activity in human astrocytoma cells (AID 1224859);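 note: plate controls were ZIKV-infected untreated cells for no effect and uninfected cells for full effect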
# How it was run: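 Human SNB-19 astrocytoma cells in RPMI 1640 with 10% FBS receive compound one hour ahead of Zika virus at 2 FFU/cell. After 6 h infection, caspase-3/7 activity is detected by Caspase-Glo luminescence.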
Compound,remaining parasite growth % (stronger effect = lower value) [1] [%],"activity, percent of control [2] [%]","remaining proliferation (% of control), lower = more inhibition [3] [%]","parasite growth, % of DMSO control [4] [%]","parasite growth, % of control (lower = inhibition) [5] [%]","growth, % of control [6] [%]","cell viability, % of control (lower = more cytotoxic) [7] [%]",viability (% of control) [8] [%],Potency [9],Potency [10],Potency [11],Potency [12],Potency [13],Potency [14],"parasite growth remaining, % of DMSO control (lower = more inhibition) [15] [%]",Potency [16],Potency [17],Potency [18]
C[C@@H](Oc1cc(-n2cnc3ccc(CN4CCN(C)CC4)cc32)sc1C(N)=O)c1ccccc1C(F)(F)F,-0.0099,3.25,1.38,6.16,13.9,6.6,3.33,3.46,inactive,0.0935 µM (active),0.0743 µM (active),0.0743 µM (active),0.0743 µM (active),inactive,–,–,–,–
CC(C)Nc1cc(C(F)(F)F)cc2nc(NC(=O)c3cccnc3)nn12,–,–,–,78.6,92.3,93.5,80.4,120,inactive,11.8 µM (active),13.2 µM (active),inactive,inactive,–,97.3,–,–,–
COCCn1c2c([n+](Cc3cnccn3)c1C)C(=O)c1ccccc1C2=O,-1.59,-0.193,-1.98,9.02,11.6,6.61,9.73,3.5,0.418 µM (active),0.0021 µM (active),0.0166 µM (active),0.0047 µM (active),0.0053 µM (active),0.0132 µM (active),6.3,0.0264 µM (active),inactive,–
COc1ccc2c(OCc3nnc4ccc(-c5ccccc5)nn34)ccnc2c1,–,–,–,53.1,67,59.2,170,105,inactive,–,inactive,inactive,inactive,–,97.5,–,–,inactive
N#Cc1c(O)c2c(-c3ccc(-c4ccccc4O)cc3)csc2[nH]c1=O,93.3,96,87.6,70.3,47.7,71.1,185,108,inactive,–,18.7 µM (active),20.9 µM (active),23.5 µM (active),–,94.8,inactive,–,inactive
CCCCc1nc2cc(C=CC(=O)NO)ccc2n1CCN(CC)CC,-0.311,-0.413,-0.411,4.71,7.61,4.84,53.2,7.58,inactive,–,0.372 µM (active),0.469 µM (active),0.0935 µM (active),–,7.36,2.96 µM (active),–,–
Nc1ncnc2c1c(-c1cccc(OCc3ccccc3)c1)cn2C1CC(CN2CCCC2)C1 (configuration not stated),–,–,–,5.35,9.07,8.63,5.16,1.43,inactive,–,5.26 µM (active),16.6 µM (active),5.26 µM (active),–,7.32,–,–,inactive
CCn1nnc2c(N3CCOCC3)nc(-c3ccc(NC(=O)Nc4ccc(C(=O)N5CCN(C)CC5)cc4)cc3)nc21,–,–,–,–,13.6,5.28,28.1,26.6,inactive,–,0.0418 µM (active),0.0066 µM (active),0.0074 µM (active),–,6.26,–,–,inactive
COc1cc2c(NC3CCN(C(C)C)CC3)nc(C3CCCCC3)nc2cc1OCCCN1CCCC1,–,–,–,5.09,10.3,4.41,9.63,4.14,inactive,–,7.43 µM (active),5.9 µM (active),5.26 µM (active),–,6.68,–,–,inactive
CCNC(=O)Nc1ccc2ncc(Nc3ccc(C)cc3)nc2n1,–,–,–,19.5,–,16.3,50.5,19.7,inactive,0.332 µM (active),2.96 µM (active),2.96 µM (active),1.32 µM (active),–,71.6,–,–,–
N#CCNC(=O)c1ccc(-c2ccnc(Nc3ccc(N4CCOCC4)cc3)n2)cc1,5.35,14,10.2,4.16,13.1,4.94,55.1,32.6,inactive,11.8 µM (active),4.69 µM (active),13.2 µM (active),16.6 µM (active),20.9 µM (active),12.8,–,–,–
Cc1ccc(S(=O)(=O)Nc2cc(Cl)ccc2C(=O)Nc2nc(-c3ccccc3)cs2)cc1,11.7,6.55,8.77,64.3,–,49.7,172,96.8,inactive,10.5 µM (active),13.2 µM (active),16.6 µM (active),14.8 µM (active),–,16.4,2.64 µM (active),–,–
COc1cc(C(C)C)c2c(c1)S(=O)(=O)N(COc1cc(=O)n3cccc(OCCN4CCCCC4)c3n1)C2=O,105,94.1,89.5,101,–,107,3.67,10.9,inactive,10.5 µM (active),18.7 µM (active),26.4 µM (active),20.9 µM (active),–,95.7,inactive,–,–
Cc1cnc(Nc2ccc(F)cc2Cl)nc1-c1c[nH]c(C(=O)N[C@H](CO)c2cccc(Cl)c2)c1,7.37,17.2,6.37,7.48,–,11.5,4.9,1.37,inactive,20.9 µM (active),18.7 µM (active),20.9 µM (active),23.5 µM (active),–,8.92,13.2 µM (active),–,–
CCCCOc1c(C(=O)c2c(F)cc(C)cc2F)cnc2n[nH]cc12,–,–,–,71.2,43.3,92.5,8.67,26.5,inactive,–,2.96 µM (active),18.7 µM (active),16.6 µM (active),–,98.1,–,–,inactive
